# Experimental data taken from PubChem BioAssay (Tox21).
# Where “and” joins values, the source holds several entries; their conditions need not be identical. Equal entries are not always repeated. Records with an inconclusive call do not appear. A number with no mark means an inactive call. Calls of active or inactive are those of the source. Calls come from the whole dose curve; as a rule, active = well fitted inhibition curve with a large enough effect in the repeat runs; inconclusive = weak or mixed curves; inactive = no such curve, though single readings can be large or run the other way.
# Target: Cytochrome P450 2C9 (Homo sapiens) (UniProt P11712)
# Sequence (P11712 whole entry, looked up): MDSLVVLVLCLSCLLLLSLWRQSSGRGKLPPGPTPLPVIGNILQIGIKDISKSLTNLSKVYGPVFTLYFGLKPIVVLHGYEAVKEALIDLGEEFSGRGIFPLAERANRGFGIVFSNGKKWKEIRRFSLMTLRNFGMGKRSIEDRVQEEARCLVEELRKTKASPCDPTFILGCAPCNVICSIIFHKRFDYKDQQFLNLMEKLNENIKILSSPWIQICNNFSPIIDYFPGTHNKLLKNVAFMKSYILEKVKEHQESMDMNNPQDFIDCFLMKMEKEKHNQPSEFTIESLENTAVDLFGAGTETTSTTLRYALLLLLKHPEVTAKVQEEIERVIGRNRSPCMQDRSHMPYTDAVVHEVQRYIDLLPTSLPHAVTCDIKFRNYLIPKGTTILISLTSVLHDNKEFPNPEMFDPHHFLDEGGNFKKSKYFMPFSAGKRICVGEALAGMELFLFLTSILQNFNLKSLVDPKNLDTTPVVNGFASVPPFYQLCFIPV
# Test: Cytochrome P450 Family 2 Subfamily C Member 9 (CYP2C9) small molecule antagonists: luciferase reporter qHTS assay (AID 1671198); note: nearly all actives have a fitted effect of over 50% in size
# Conditions: P450-Glo CYP2C9 enzyme assay, luciferin luminescence; series mostly up to 115 µM; activity change, negative = inhibition: at the top concentration
# Text: U.S. Tox21 Program National Center for Advancing Translational Sciences [NCATS] U.S. Environmental Protection Agency [EPA] National Institutes of Environmental Health Sciences [NIEHS] National Toxicology Program [NTP] U.S. Food and Drug Administration [FDA] Tox21 Assay Overview: Cytochrome P450 (CYP) enzymes are membrane-bound hemeproteins that play a key role in metabolism of drugs and xenobiotics. Evaluation of the effect of chemicals on CYP isozymes is useful to minimize the adverse drug reactions and toxicities in drug development process. Tox21 chemicals were tested for their effect on CYP enzyme activities by using P450-Glo (TM) screening systems (Promega Corporation, Madison, WI). These systems provide a luminescent method containing proluciferin substrates and are converted to luciferin products by CYP isozymes. The luciferin products formed are detected with a luciferin detection reagent, and the amount of light produced is proportional to CYP activity. P450-Glo (TM) CYP2C9 screening system (Catalog. No. V9790) was used to detect the compounds that interfere in CYP2C9 activity.
# Tox21 Assay Protocol Summary: Two ul of enzyme-substrate mix was dispensed into medium binding white/solid 1536-well plates (Greiner Bio-One North America Inc., Monroe, NC) using a BioRaptr Flying Reagent Dispenser (FRD, Beckman Coulter, Brea, CA). […] The assay plates were incubated at room temperature for 10 min. Then 2 ul of NADPH regeneration solution was added to each well of the assay plates using an FRD and incubated at 37C for 1 h. The reaction was stopped by adding 4 ul of detection reagent using an FRD and after 20 min incubation at room temperature the luminescence signal was measured using a ViewLux plate reader (Perkin Elmer, Shelton, CT). Data were expressed as relative luminescence units.
# % is set by controls: 0 for no effect and ±100 for the full control effect; potency is the fitted concentration of half-maximal effect.
Structure (SMILES),Potency,"activity change, negative = inhibition"
CC(C)CCOC(=O)/C=C/c1ccccc1,40.1 µM (active),–
CCCC[P+](C)(CCCC)CCCC,–,1.98%
Cc1ccc(C)cc1,–,-0.907%
Cc1cc(C)c(/C=C2\C(=O)Nc3ccccc32)[nH]1,11 µM (active),–
Cc1c(C)c2c(c(C)c1O)CC[C@@](C)(CCC[C@H](C)CCC[C@H](C)CCCC(C)C)O2,–,-13.9%
CCc1oc2ccccc2c1C(=O)c1cc(I)c(O)c(I)c1,1.38 µM (active),–
CCCCCCCCCCCCCC[N+](C)(C)Cc1ccccc1,80.9 µM (active),–
COc1cc2nc(N3CCN(C(=O)c4ccco4)CC3)nc(N)c2cc1OC,–,1.12% [at 23.6 µM]
CCCCN(CCCC)CC(O)c1cc(Cl)cc2c1-c1ccc(Cl)cc1/C2=C/c1ccc(Cl)cc1 (stereo not given),17.4 µM (active),–
C=C(CC)C(=O)c1ccc(OCC(=O)O)c(Cl)c1Cl,8.88 µM (active) and 5.49 µM (active),–
C[C@H]1NCc2cc(-c3ccc4c(=O)c(C(=O)O)cn(C5CC5)c4c3OC(F)F)ccc21,–,0.717% [at 23.6 µM]
COc1cc(C)ccc1O,–,-13.6%
C/C=C/C=C/COC(=O)C(C)C,63.3 µM (active),–
O=C(O)Cc1ccc2c(c1)C(=O)c1ccccc1CO2,–,-10.5% [at 53 µM]
COc1cc(/C=C/c2ccccc2)oc(=O)c1,32.8 µM (active),–
CC(C)(C)NSc1nc2ccccc2s1,16.2 µM (active),–
Cc1nc2n(c(=O)c1CCN1CCC(c3noc4cc(F)ccc34)CC1)CCCC2,–,1.33% [at 53 µM]
CN1CCN2c3ccccc3Cc3ccccc3C2C1 (stereo not given),–,-10.7% [at 53 µM]
CN(C)Cc1ccccc1O,–,-5.89%
CNC(=O)c1ccccc1Sc1ccc2c(/C=C/c3ccccn3)n[nH]c2c1,6.92 µM (active),–

Structure (SMILES),Potency,"activity change, negative = inhibition"
CN(C)[C@@H](CCOc1cccc2ccccc12)c1ccccc1,15.5 µM (active),–
c1ccc(SSc2ccccc2)cc1,31.9 µM (active),–
CCCCCCCC/C=C\CCCCCCCCN,38.9 µM (active),–
CCN(CCN)c1cccc(C)c1,40.3 µM (active) and 56.4 µM (active),–
[Cu+],11.2 µM (active),–
CC1(C)CCC[C@]2(C)[C@H]3CCO[C@]3(C)CC[C@@H]12,–,0.867%
Cc1c(N)cccc1C(F)(F)F,–,-1.62% [at 53 µM]
CN1CCN(Cc2cc(-c3ccc4[nH]c(=O)oc4c3)co2)[C@@H](c2ccc(F)cc2)C1,–,-7.87%
C[C@@H](O)[C@H](N)C(=O)O,–,17.9% [at 23.6 µM]
Cc1cc(C(C#N)c2ccc(Cl)cc2)c(Cl)cc1NC(=O)c1cc(I)cc(I)c1O (stereo not given),17.4 µM (active),–
CCO[C@@H]1O[C@H](C(COCc2ccccc2)OCc2ccccc2)[C@H](OCc2ccccc2)[C@H]1O (stereo not given in full),8.71 µM (active),–
[Cl][Pt-2]([Cl])([Cl])[Cl],25.3 µM (active),–
CCOC(=O)c1ccc(C2CCC(NC[C@H](O)COc3ccc(O)c(NS(C)(=O)=O)c3)CC2)cc1 (stereo not given in full),5.84 µM (active),–
Cc1ccc(N/N=c2\c(=O)cc/c(=N\Nc3ccc(S(=O)(=O)O)cc3)c2=O)c(C)c1,35.6 µM (active),–
c1ccsc1,–,4.32%
OCC(F)(F)F,–,-11.7%
Cc1cc(-c2ccc(N=Nc3cc(S(=O)(=O)O)c4ccccc4c3N)c(C)c2)ccc1N=Nc1cc(S(=O)(=O)O)c2ccccc2c1N,–,2.49%
COC(C)=O,–,2.58%
COC(=O)c1ccccc1C,–,-19.6%
COc1c(C)c2c(c(O)c1C/C=C(\C)CCC(=O)OCCN1CCOCC1)C(=O)OC2,13.8 µM (active),–
